Shown are actives, neighbours in structure and some others; about 9.3% of the full set was active somewhere.
SMN2 splice up = qHTS Assay for Enhancers of SMN2 Splice Variant Expression; HEK293 SMN2-luciferase splicing reporter, luminescence, 30-36 h; Potency, µM (top dose mostly 46.1 µM), for the others: top-dose activity change, positive = activation, most hits filed as activators; hit rate 2.8% among 210,000; further: % of control where 0% means no effect; nearly all actives have a fitted effect of over 55% in size
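HEK293 cells carry an SMN2 minigene-luciferase reporter in which exon 7 inclusion puts luciferase in frame. Cells were seeded at 2000 cells/well, attached for 10-12 hours, then exposed to compounds for 30-36 hours at 37C before ONE-Glo luminescence.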
FLuc modulator = qHTS profiling assay for firefly luciferase inhibitor/activator using purifed enzyme and Km concentrations of substrates (counterscreen for miR-21 project). hit rate 6.9% among 360,000. Luciferin 4-monooxygenase (Photinus pyralis), P08659. purified FLuc, Km substrates, luminescence inhibition. AID 588342, 2011. Potency, µM (highest dose often 57.5 µM), for inactives: top-dose activity change, negative = inhibition, hits mostly inhibitors;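 further: plate controls were vehicle for no effect and reference inhibitor for full effect; nearly all actives have a fitted effect of over 55% in size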
Target sequence (P08659 whole entry, looked up): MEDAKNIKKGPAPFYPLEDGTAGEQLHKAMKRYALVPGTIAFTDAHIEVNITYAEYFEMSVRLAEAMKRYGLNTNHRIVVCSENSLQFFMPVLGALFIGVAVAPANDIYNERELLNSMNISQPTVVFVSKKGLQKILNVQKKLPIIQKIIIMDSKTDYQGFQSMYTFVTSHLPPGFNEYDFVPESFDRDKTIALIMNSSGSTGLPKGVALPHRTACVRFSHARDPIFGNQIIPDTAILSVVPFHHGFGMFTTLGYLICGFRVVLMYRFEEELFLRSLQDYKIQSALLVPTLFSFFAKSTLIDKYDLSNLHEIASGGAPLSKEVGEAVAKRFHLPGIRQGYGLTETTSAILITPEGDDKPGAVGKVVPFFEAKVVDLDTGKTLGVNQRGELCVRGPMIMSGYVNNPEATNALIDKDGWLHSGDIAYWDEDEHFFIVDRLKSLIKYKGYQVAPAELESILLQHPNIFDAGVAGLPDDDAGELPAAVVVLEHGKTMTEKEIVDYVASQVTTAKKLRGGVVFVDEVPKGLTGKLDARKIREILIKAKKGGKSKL
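Purified P. pyralis luciferase, 10 nM final, with Km-level 10 uM D-luciferin and 10 uM ATP in 50 mM Tris acetate pH 7.5, 10 mM Mg acetate, 0.01% Tween-20, 0.05% BSA; 6-point qHTS titration about 60 µM downward; luminescence read.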
Rab9 promoter act = qHTS Assay for Rab9 Promoter Activators. Potency, µM (top dose mostly 9.22 µM), for inactives: at the top dose activation, negative = inhibition, actives largely listed as activators. hit rate 2.8% among 320,000. Huh7 Rab9 promoter-luciferase reporter, luminescence, 24 h; further: % of control where 0% means no effect; nearly all actives have a fitted effect of over 60% in size
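Using Huh7 cells stably transfected with Rab9 promoter–luciferase, compounds were incubated 24 h at 37 °C, 5% CO2; luciferase luminescence was read 10 min after reagent addition.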
ELG1 genotoxic = qHTS screen for small molecules that induce genotoxicity in human embryonic kidney (HEK293T) cells expressing luciferase-tagged ELG1; HEK293T ELG1-luciferase reporter, luminescence, 16 h; Potency, µM (series often up to 46 µM), for inactives: at the highest dose activity change, positive = activation, usual class: activators; hit rate 1.3% among 330,000; further: % of control where 0% means no effect; nearly all actives have a fitted effect of over 60% in size
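Quantitative HTS format in 1536-well plates. HEK293T ELG1-luciferase reporter cells receive test compound and are incubated 16 hr at 37 °C, 5% CO2; ONE-Glo added, 30 min room temperature, then luminescence read.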
NPC1 promoter act = qHTS Assay for NPC1 Promoter Activators; Huh7 NPC1 promoter luciferase reporter, 24 h; Potency, µM (titrated, usually from 9.22 µM), for inactives: at the top dose activation, actives largely listed as activators; hit rate 2.4% among 320,000; AID 485313, 2010; further: % of control where 0% means no effect; nearly all actives have a fitted effect of over 60% in size
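Luminescence read-out of NPC1 promoter-driven luciferase in stably transfected Huh7 cells; compounds delivered in DMSO and left 24 h at 37C, 5% CO2, qHTS titration format.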
ELG1 repair inh = qHTS screen for small molecules that inhibit ELG1-dependent DNA repair in human embryonic kidney (HEK293T) cells expressing luciferase-tagged ELG1; HEK293T ELG1-luciferase reporter, luminescence, 16 h; DNA damage induced by 5-fluorouridine; Potency, µM (highest dose often 46.1 µM), inactives show top-dose activity change, negative = inhibition, most hits filed as inhibitors; hit rate 2.3% among 330,000; further: on the % scale 0 is the no-effect control and ±100 the full control effect; nearly all actives have a fitted effect of over 55% in size
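Quantitative HTS, concentration-response format. 2,000 cells/well co-treated with 5-fluorouridine and compound, 16 hr in 5% CO2 at 37 °C; ONE-Glo luminescence read after 30 min.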
The depositor's hits bear a star; ? = inconclusive; / = no result shown; [ ] = dose if it differs, or a comment. The call rests on the fitted dose curve; in most records, active means well fitted curve in the direction sought with a large enough effect; inconclusive means small, poorly fitted or top-dose-only effect, or another doubt; inactive means no such curve, though single readings can be large; an effect the other way counts as inactive or inconclusive. Potency means the concentration at half of the fitted maximal effect.

SMILES | SMN2 splice up | FLuc modulator | Rab9 promoter act | ELG1 genotoxic | NPC1 promoter act | ELG1 repair inh
Cc1cccc(C)c1NC(=O)N1CCC(C(N)=O)(N2CCCCC2)CC1 | 0% | 0% | / | / | / | /
O=C(Nc1ccc(Cl)cn1)C1CCN(S(=O)(=O)c2cccs2)CC1 | / | 2% | -33% | 0% | -18% | ?
COc1ccc(C2=NOC(Cn3nc(-c4ccccc4)cc3C(=O)NCc3cccs3)C2)cc1 (stereo not given) | / | / | / | -5% | / | 12µM*
CC(C)CN1C=C2C(=O)C(C)(OC(=O)CCc3ccccc3)C(=O)C=C2C=C1c1ccc(C#N)cc1 (stereo not given) | -2%[9.22 µM] | -1% | -6% | 0% | -5% | -7%
COc1ccc(S(=O)(=O)N2CCN(c3cc(-c4ccccc4)nc4ncnn34)CC2)cc1 | -31% | 0% | -5% | -13% | -2% | 21µM*
COc1ccc(-c2c(-c3cc(OC)cc(OC)c3)n(C)c3ccc(-c4ccc5c(c4)OCCO5)cc23)cc1 | / | / | / | 1% | / | ?
CC(C)(C)n1ncc2c(=O)n(CC(=O)NCc3ccccc3)cnc21 | 2.8µM* | 4.8µM* | ? | ? | 0.45µM* | ?
CC(C)(C)c1ccc(NC(=O)CON=C(N)c2ccccc2)cc1 | / | ? | -2% | 2% | -2% | 10%
CC1(c2ccc(OCC(N)=O)cc2)NC(=O)NC1=O (stereo not given) | / | 0% | -2% | -1% | -1% | -1%
COc1ccc(S(=O)(=O)Nc2ccc3c(c2)C(=O)N([C@H](C)CO)C[C@@H](C)[C@@H](CN(C)S(=O)(=O)c2ccc(Cl)cc2)O3)cc1 | / | / | / | -4% | / | -12%
COc1ccc(-c2nc(Cn3c(SCc4ccc(F)cc4)nc4ccncc43)c(C)o2)cc1OC | -7% | 13µM* | -8% | 0% | -4% | ?
O=c1[nH]c(-c2ccco2)nc2sc3c(c12)CCCC3 | 1µM* | 3µM* | 1.6µM* | 9.2µM* | 2µM* | ?
Cc1cc(C)cc(N(C(=O)CNC(=O)c2ccco2)C(C(=O)NC2CCCC2)c2cccnc2)c1 (stereo not given) | 9% | 2% | -2% | 0% | 0% | -11%
CCOC(=O)Oc1ccc2c(=O)c(Oc3cccc(C)c3)coc2c1 | 2% | ? | 22% | ? | 15% | 0%
O=C(N/N=C\c1ccc(-c2cccc(Cl)c2)o1)C(=O)NC1CCCC1 | 7% | 3% | -1% | 15% | -2% | 0%
CN(c1cccc(NC(=O)CN2C(=O)c3ccccc3S2(=O)=O)c1)S(C)(=O)=O | 23% | 27µM* | -1% | 1% | 13% | 0%
O=C(COc1ccc(Cl)cc1)Nc1ccc(Cl)cn1 | / | 12µM* | ? | ? | ? | ?
COCC(C)n1c(C)cc(C(=O)CSc2nnc(Nc3ccccc3F)s2)c1C (stereo not given) | -25% | 17µM* | 7% | -11% | -4% | ?
CC(=O)Nc1ccc(NC(=O)COC(=O)Cn2cnc3ccccc32)cc1 | / | / | / | 5% | / | 2%
O=C(COC(=O)c1ccco1)Nc1nc2ccccc2s1 | 9% | ? | 2% | 10% | -4% | ?
COc1ccc(CCC(=O)Nc2ccc(Cl)c(S(=O)(=O)N3CCCC3)c2)cc1 | / | -8% | -31% | 1% | -22% | 4.6µM*
Cc1nnc(-c2cnn(C)c2N)n1Cc1ccccc1 | 9% | -1% | 0% | 0% | 1% | 4%
CC(C)=CCN1CCN(Cc2cnc(C)s2)CC1CCO (stereo not given) | / | 6.7µM* | 0.79µM* | ? | 1.6µM* | ?
c1ccc(CSc2nnc(-c3c[nH]c4ccccc34)o2)cc1 | ? | 8.5µM* | ? | ? | ? | ?
Cc1cc(NC(=O)Nc2cccc(Cl)c2)n(C(C)(C)C)n1 | / | 1% | 2% | -1% | -6% | -1%
Nc1nc(-c2ccccc2)c(N=Nc2cccc3ccccc23)s1 | -28% | 27µM* | -3% | 0% | 1% | 14%
COc1ccc(OC(=O)COc2cccc(C)c2)cc1 | / | 15µM* | 3% | -2% | 1% | -6%
